ABCB6 inh 2 = ABCB6 transporter inhibitors, primary screen, K562-ABCB6 cells, flow cytometry, MLPCN library | 360,000 compounds, 0.19% hits | K562-ABCB6 porphyrin accumulation, 1 h; active compounds read low | fluorescence ratio to DMSO, % at 10 µM | ATP-binding cassette sub-family B member 6 (Homo sapiens), Q9NP58;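 active means fluorescence ratio to DMSO below 75%, the collection mean minus 3 SD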;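 further: signal is porphyrin accumulated inside mitochondria; lower ratio means ABCB6 inhibition with less porphyrin fluorescence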
Target sequence (Q9NP58 whole entry, looked up): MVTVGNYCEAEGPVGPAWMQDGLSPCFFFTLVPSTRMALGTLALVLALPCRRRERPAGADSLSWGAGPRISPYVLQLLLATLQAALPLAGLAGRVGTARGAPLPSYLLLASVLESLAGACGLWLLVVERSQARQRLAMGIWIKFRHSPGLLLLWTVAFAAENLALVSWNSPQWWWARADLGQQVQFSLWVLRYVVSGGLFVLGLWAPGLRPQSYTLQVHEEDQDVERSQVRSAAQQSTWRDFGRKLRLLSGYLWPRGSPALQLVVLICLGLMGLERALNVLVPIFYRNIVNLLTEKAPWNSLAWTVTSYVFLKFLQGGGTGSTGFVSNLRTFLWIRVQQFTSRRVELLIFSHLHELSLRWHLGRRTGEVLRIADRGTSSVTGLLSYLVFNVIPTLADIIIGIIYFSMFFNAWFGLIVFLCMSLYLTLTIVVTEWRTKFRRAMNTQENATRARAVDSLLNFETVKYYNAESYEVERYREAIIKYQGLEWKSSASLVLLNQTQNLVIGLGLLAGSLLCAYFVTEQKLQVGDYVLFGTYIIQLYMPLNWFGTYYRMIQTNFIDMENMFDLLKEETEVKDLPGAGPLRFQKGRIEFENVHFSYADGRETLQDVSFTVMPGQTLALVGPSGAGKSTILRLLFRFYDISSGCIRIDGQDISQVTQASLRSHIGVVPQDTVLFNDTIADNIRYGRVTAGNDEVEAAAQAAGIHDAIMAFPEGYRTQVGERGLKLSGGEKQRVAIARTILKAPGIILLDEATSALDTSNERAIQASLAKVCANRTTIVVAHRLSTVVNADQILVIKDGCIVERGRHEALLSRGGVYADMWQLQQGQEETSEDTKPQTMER
H9c2 protect = cardioprotection against H2O2-induced cell death, primary screen, uHTS, H9c2 cells, ATPLite luminescence | H9c2 cardiomyocytes, H2O2 injury protection, 2 h | protection from H2O2 cell death, % at 20 µM | 360,000 compounds, 0.63% hits | AID 588492, 2011;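 active means compounds giving at least 50% protection of heart cells from peroxide-induced death in the single-dose screen, raw or plate-pattern-corrected value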
iPSC survival up = enhancers of single-cell hiPSC survival, primary screen, ATPlite luminescence | 100% = ROCK inhibitor wells, 0% = DMSO | survival enhancement, % at 20 µM | 360,000 compounds, 0.044% hits | AID 602274, 2012; in the data active means survival enhancement above about 18%;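 further: cells exposed to compounds for 16 hours before the ATP read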
Myeloid diff 2 = induction of myeloid progenitor differentiation, primary screen, cell-based, flow cytometry, MLPCN library; calls only at 10 µM; AID 624256, 2012; 360,000 compounds, 1% hits; ER-HoxA9 myeloid progenitors, lysozyme-GFP differentiation;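 active means normalized GFP-positive differentiation at or above the plate's own cutoff, the solvent-only control mean plus 3 SD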;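 further: cells exposed to compound for four days before flow analysis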
MIN6 prolif = inducers of MIN6 beta-cell proliferation, primary screen, ATP luminescence, uHTS; proliferation, % at 10 µM; 330,000 compounds, 0.29% hits; MIN6 cells proliferation, ATPlite luminescence, 48 h; cells starved in 0.2% serum; 100% = growth in 10% serum;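 active means compounds whose signal lies at least 3.5 SD above the mean of all wells on their plate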
Myeloid diff = inducers of myeloid progenitor differentiation, confirmation, cell-based, GFP/Mac1 flow cytometry, cherry pick 01; shares compounds with Myeloid diff 2; ER-HoxA9 myeloid progenitors, GFP/Mac1 double-positive flow; calls only; 2,300 compounds, 2% hits; AID 651706, 2012;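 active means share of green or green-and-red cells above 9 and 9% in run 1 or 4 and 3% in run 2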
GFP autofluor = compound fluorescence in myeloid differentiation counter-screen; ER-HoxA9 myeloid progenitors, no estrogen, GFP autofluorescence flow cytometry; vehicle wells 0%, positive control 100%; shares compounds with Myeloid diff 2; 2,300 compounds, 7.4% hits; fluorescence response, % (test concentration not listed);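 active means over 5% cells positive for green fluorescent reporter, or over 2% positive for both it and APC stain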
Large screens that a line does not name were inactive (follow-up assays come after a bar, where shown). The list is not random: actives were taken first. Their share in the collection is about 2.2%.

CCC(NS(=O)(=O)c1cnn(CC)c1)c1ccccc1 (configuration not stated)	none
Cc1cccc(N2CCN(C(=O)NCc3ccc(Cl)cc3)CC2)c1	none | Myeloid diff inactive | GFP autofluor inactive
Cc1c(NC(=O)C(C)Sc2nc3ccccc3c(=O)n2CCO)c(=O)n(-c2ccccc2)n1C (configuration not stated)	none | Myeloid diff inactive | GFP autofluor inactive
CCCCCCN1CCN(C2CN(Cc3cn(Cc4ccc(C)cc4)nn3)S(=O)(=O)C2)CC1 (configuration not stated)	none (no result: H9c2 protect, MIN6 prolif) | Myeloid diff inactive | GFP autofluor inactive
N#CCC(CNc1ncc(C(F)(F)F)cc1Cl)OC(=O)c1cccc([N+](=O)[O-])c1 (configuration not stated)	none | Myeloid diff inactive | GFP autofluor inactive
CN1CCN(c2ccc(-c3cc(NC=O)c4ncc(-c5ccc(F)cc5)n4c3)cc2)CC1	Myeloid diff 2 active (no result: MIN6 prolif) | Myeloid diff inactive | GFP autofluor inactive
O=C(CCNS(=O)(=O)c1ccc2c(c1)CCC(=O)N2)NCc1ccc2c(c1)OCO2	none | Myeloid diff inactive | GFP autofluor inactive
COc1ccc(CNC(=O)CN(Cc2ccccc2)S(=O)(=O)c2ccc(Cl)cc2)cc1	none
Oc1ccccc1N=Cc1sc2ccccc2c1Cl	Myeloid diff 2 active | Myeloid diff inactive | GFP autofluor inactive
C=CCn1c(C)c(C(C)=O)c(N2CCN(c3ccccc3)CC2)nc1=S	Myeloid diff 2 active | Myeloid diff inactive | GFP autofluor inactive
CCN(CC)S(=O)(=O)c1cc(OCC(N)=O)c(C)cc1Cl	none | Myeloid diff inactive | GFP autofluor inactive
Cc1cccc(NC(=O)C(=O)NCCc2c[nH]c3ccccc23)c1C	none | Myeloid diff inactive | GFP autofluor inactive
CC12C(=O)N(CCC(=O)O)C(=O)C1C1C=CC2C1 (configuration not stated)	Myeloid diff 2 active | Myeloid diff inactive | GFP autofluor inactive
C=CCNC(=O)COc1ccc(N(C)S(=O)(=O)c2ccc(NC(C)=O)cc2)cc1	none | Myeloid diff inactive | GFP autofluor inactive
CCOC(=O)C1CCCN(c2nc3ccccc3nc2C(C#N)C(=O)OC(C)C)C1 (configuration not stated)	none
COc1ccc2c(c1)CCC(C)N2S(=O)(=O)c1ccc(C2CNC(=O)C2)cc1 (configuration not stated)	none (no result: Myeloid diff 2) | Myeloid diff inactive | GFP autofluor inactive
O=C(CCCn1c(=O)[nH]c2ccsc2c1=O)N1CCN(c2ccccn2)CC1	none
CCOc1ccccc1NC(=O)c1cnc(NS(=O)(=O)c2ccccc2)nc1	none
COc1ccc(NC(=O)COC(=O)CCCC2=NS(=O)(=O)c3ccccc3N2)cc1Cl	none
COc1ccccc1C(O)P(=O)(OC1CCCCC1)OC1CCCCC1 (configuration not stated)	none
Cc1ccccc1NC(=O)c1ccco1	none
COCCCNC(=O)Cn1nnc(-c2ccc(NC(=O)c3ccc(F)cc3)cc2)n1	none | Myeloid diff inactive | GFP autofluor inactive
CN(C(=O)COC(=O)c1cccc(S(=O)(=O)N2CCCCCC2)c1)C1CCS(=O)(=O)C1 (configuration not stated)	none
O=C1CCc2cc(S(=O)(=O)NCCCC(=O)N3CCN(Cc4ccc5c(c4)OCO5)CC3)ccc2N1	none
O=C(/C=C\Nc1ccccn1)c1ccc(Cl)cc1	Myeloid diff 2 active | Myeloid diff inactive | GFP autofluor inactive
CCCCN1C(N)=NC[C@@H]1Cc1ccc(O)cc1	Myeloid diff 2 active | Myeloid diff inactive | GFP autofluor inactive
Cc1ccc(NC(=O)CSc2nnc(CNC(=O)c3ccco3)o2)cc1	none
CCOc1ccccc1-n1c(SCC(=O)N(C(C)C)C(C)C)nnc1-c1cccnc1	none | Myeloid diff inactive | GFP autofluor inactive
COc1ccc(/C=C/C(=O)NCCC(=O)N2CCCN(C)CC2)cc1	none | Myeloid diff inactive | GFP autofluor inactive

Screening data (PubChem)
